Experimental data reported in PubChem BioAssay (NCI).
The panel holds about 79,000 compounds, 15% with a hit somewhere; the sample as a whole holds those more often. Active and inactive are the calls of the source. No stated cut-off is given here; in the data, active means growth inhibition above about 70%; inactive means the rest.

Tests used:
[1] = NCI Yeast Anticancer Drug Screen. Data for the rad50 strain (AID 155);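 further: 0% = growth of vehicle-only cultures of the same strain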; conditions: S. cerevisiae rad50 strain growth inhibition; at 50.0 µM; active compounds read high
Outline: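 DNA repair mutant yeast, compound exposure, growth read-out; inhibition is taken relative to vehicle.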

[2] = NCI Yeast Anticancer Drug Screen. Data for the mec2-1 strain (AID 157); conditions: S. cerevisiae mec2-1 strain, at 50.0 µM, active compounds read high
Outline: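 Growth inhibition is read against vehicle-treated controls after compound exposure of the mec2-1 yeast strain, which is defective in DNA damage repair or cell cycle control.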

[3] = NCI Yeast Anticancer Drug Screen. Data for the sgs1 mgt1 strain (AID 161);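 further: 0% = growth of cultures given vehicle only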; conditions: S. cerevisiae sgs1 mgt1 strain, at 50.0 µM, active compounds read high
Outline: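 This yeast growth screen uses a strain with defined DNA-repair lesions; compound-treated growth is compared with vehicle-treated growth.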

[4] = NCI Yeast Anticancer Drug Screen. Data for the cln2 rad14 strain (AID 165);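 further: 0% = growth equal to vehicle treated cultures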; conditions: S. cerevisiae cln2 rad14 strain, at 50.0 µM, active compounds read high
Outline: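 Growth inhibition, relative to vehicle-treated controls, is the read-out. The test organism is a yeast strain with defined genetic alterations, cln2 rad14.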

[5] = NCI Yeast Anticancer Drug Screen. Data for the bub3 strain (AID 167); conditions: S. cerevisiae bub3 mutant strain, at 50.0 µM, active compounds read high
Outline: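 In this screen, a yeast mutant lacking normal mitotic checkpoint function is challenged with compound. Relative growth versus vehicle gives the inhibition value.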

[6] = NCI Yeast Anticancer Drug Screen. Data for the mlh1 rad18 strain (AID 175); conditions: S. cerevisiae mlh1 rad18 strain growth inhibition; at 50.0 µM; active compounds read high
Outline: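 Cells of a genetically altered yeast strain, deficient in DNA damage repair, were treated with compound. Their growth was then compared with that of vehicle-treated cultures to give inhibition.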

Measured: growth inhibition

Cc1ccc(S(=O)(=O)N/N=C2/CCC(C(C)(C)C)CC2Br)cc1 (centres undefined)
inactive: [1] 3.9% | [2] -2.4% | [3] -6.35% | [4] -2.9% | [5] 17.4% | [6] 2.1%

CC1(C)NC(=O)N(CCCCCCN2C(=O)NC(C)(C)C2=O)C1=O
inactive: [1] 5.1% | [2] -9.45% | [3] 5.85% | [4] 6.1% | [5] -20.2% | [6] 8.6%

CCN(CC)CCCC#N
inactive: [1] -5.25% | [2] 4.7% | [3] -8.8% | [4] -13% | [5] -2.6% | [6] -2.85%

Clc1ccc2ccc3ccc(Cl)nc3c2n1
inactive: [1] 18.5% | [2] 20.4% | [3] 26.4% | [4] -18.5% | [5] 8.5% | [6] 9.95%

O=S1(=O)CC(c2ccccc2)(c2ccccc2)Nc2ccccc21
inactive: [1] -6.55% | [2] -14.8% | [3] 0.45% | [4] -5.65% | [5] -11.3% | [6] -18.1%

Cn1c(N)c(/C=C/C(=O)Oc2ccccc2)c(=O)n(C)c1=O
inactive: [1] 49.7% | [2] 18.4% | [3] 16.5% | [4] 16.8% | [5] -8.8% | [6] -43.1%

COc1ccccc1C1OC(C)C(C)O1 (centres undefined)
inactive: [1] -16.1% | [2] -10.7% | [3] -7.35% | [4] 5.5% | [5] -25.9% | [6] -16.3%

O=C(O)Cn1ccc(=O)c2c([N+](=O)[O-])cccc21
inactive: [1] 27.2% | [2] 16.1% | [3] 0.35% | [4] 5.3% | [5] 8.55% | [6] -51.6%

CCCCOC(=O)c1cc(/C=C\c2ccccc2)on1
inactive: [1] -12.9% | [2] -2.45% | [3] 3.1% | [4] -69.6% | [5] 30.6% | [6] 9.25%

Nc1cc(C(=O)O)c2ccccc2c1
inactive: [1] 4.5% | [2] -6.95% | [3] -5.7% | [4] -16.8% | [5] 3.45% | [6] 5.15%

CCCCOC(=O)c1ccc(Cl)c(Cl)c1
inactive: [1] -1.7% | [2] -3.2% | [3] -14.9% | [4] -32.9% | [5] 3% | [6] 7.45%

CCOCCOCCOCc1nc(C#N)c(N)o1
inactive: [1] -35.6% | [2] -23.3% | [3] -27.8% | [4] -14.8% | [5] -30.5% | [6] -63.4%

CCC1=CCN2CCC34c5cc(C6(C(=O)OC)CC7CC(CC)CN(CCc8c6[nH]c6ccccc86)C7)c(OC)cc5N(C)C3C(O)(C(=O)OC)C(OC(C)=O)C1C24 (centres undefined)
inactive: [1] 0.2% | [2] 9.25% | [3] -3.95% | [4] 3.95% | [5] -1.55% | [6] 10.6%

CCOC=C(C(=O)OCC)C(=O)OCC
inactive: [1] 22.1% | [2] -7.45% | [3] -6.5% | [4] -1% | [5] -10.6% | [6] 15.6%

O=C(NO)C(=O)NO
inactive: [1] -0.65% | [2] -2.95% | [3] -1.9% | [4] -19.4% | [5] -20% | [6] -16.8%

CCc1ccc2ccccc2c1N
inactive: [1] 20.6% | [2] 8.05% | [3] 6.1% | [4] -1.65% | [5] -0.3% | [6] 15.1%

Cc1cccc(Cl)c1NC(=O)Nc1ccc(C#N)cc1
inactive: [1] 15.4% | [2] -10.6% | [3] 17.9% | [4] 5.35% | [5] -3.45% | [6] -1%

N=C(N)SCc1cccc2ccc3cccc(CSC(=N)N)c3c12
inactive: [1] 4.05% | [2] 8.5% | [3] 17.4% | [4] -3.1% | [5] 2.6% | [6] 30.9%

CN(C)c1nc(O)cc(=O)[nH]1
inactive: [1] 5.05% | [2] -0.35% | [3] -6.6% | [4] -34.8% | [5] 8.3% | [6] 25.3%

CC(=O)OCCOC(=O)Nc1ccccc1
inactive: [1] 0.05% | [2] -14.5% | [3] -13.9% | [4] -22.2% | [5] -2.55% | [6] -4.85%

C=CCCCN(c1ccc(C(=O)OCC)cc1)S(=O)(=O)c1ccc(C)cc1
inactive: [1] 28.3% | [2] -11.4% | [3] 12.1% | [4] 12.7% | [5] -6.1% | [6] 4.2%

O=S(=O)(O)c1cc(Cl)c(O)c(Cl)c1
inactive: [1] 7.25% | [2] -21.8% | [3] 9.15% | [4] -41.9% | [5] 6.8% | [6] 23.2%

O=C1C2=C(OCO2)C(=O)C2=C1OCO2
inactive: [1] 2.65% | [2] 20.8% | [3] 21.1% | [4] 3.7% | [5] 9.95% | [6] 3.2%

CNc1ccccc1C(=O)N/N=C/c1c(O)ccc2ccccc12
inactive: [1] -3.15% | [2] 18.3% | [3] 19% | [4] -10.3% | [5] 36.1% | [6] 2.45%

Cn1c(=O)c2[nH]c(SCc3ccccn3)nc2n(C)c1=S
inactive: [1] 6.05% | [2] -42.5% | [3] -20.9% | [4] -47.1% | [5] -26.6% | [6] 13.4%

N#CCCN1CCCSC1=S
inactive: [1] 6.15% | [2] 17.1% | [3] 4.2% | [4] 4.05% | [5] -3.1% | [6] 1.7%

C1CSCCSCCCSCCSCCCSCCSCCCSCCSC1
inactive: [1] 21.2% | [2] 20.9% | [3] 45.9% | [4] 13.4% | [5] 21.1% | [6] 44.6%

NC1(c2ccccc2)CON=C(c2ccccc2)C1 (centres undefined)
inactive: [1] 17.2% | [2] 5.85% | [3] -5.8% | [4] -15.8% | [5] 1.4% | [6] 16.9%

CCSC(C(O)C(O)C(O)C(O)CO)n1cc(C)c(=O)[nH]c1=O (centres undefined)
inactive: [1] 3% | [2] 5.45% | [3] -2.85% | [4] -3.7% | [5] 4.2% | [6] -0.25%

CC(=O)c1cccc(NC(=O)C(=O)C(C(=O)c2ccccc2F)C2OC(=O)c3ccccc32)c1 (centres undefined)
inactive: [1] 9.2% | [2] -7.2% | [3] -5.45% | [4] 3.7% | [5] -6.2% | [6] -4.05%

CC(/C=N/NC1=NCCCCN1)=N\NC1=NCCCCN1
inactive: [1] -4.95% | [2] -16% | [3] -15.6% | [4] 8.8% | [5] -10.6% | [6] -16.4%

CC1(C)CC(=O)C2(C)C(C1O)C2C1C2C(O)C(C)(C)CC(=O)C21C (centres undefined)
inactive: [1] -11.2% | [2] 3.25% | [3] -5.3% | [4] -6.75% | [5] 8.2% | [6] -16.1%

CC1C/C(=C\c2ccccc2)C(=O)/C1=C/c1ccccc1 (centres undefined)
inactive: [1] -3.6% | [2] 17.4% | [3] 7.3% | [4] -6.4% | [5] -2.75% | [6] -15.9%

Oc1c(Cl)cc(N=Cc2ccc(N(CCCCl)CCCCl)cc2)cc1Cl
inactive: [2] 14.7% | [5] -13.6%
active: [1] 92.6% | [3] 94.8% | [4] 92% | [6] 80%

NC(=S)NCc1ccccc1C(O)c1ccccc1 (centres undefined)
inactive: [1] 18.8% | [2] 13.8% | [3] -0.75% | [4] 18.3% | [5] 18.5% | [6] 21.2%

CCOC(=O)C(Cl)(NC(=O)NC(Cl)(C(=O)OCC)C(F)(F)F)C(F)(F)F (centres undefined)
inactive: [1] 3.8% | [2] 23.8% | [3] -0.85% | [4] -1.75% | [5] 3.2% | [6] 6.65%

Cc1ccc2cccc(C)c2n1
inactive: [1] -14.9% | [2] -26.6% | [3] -45.3% | [4] -6.7% | [5] -29.6% | [6] -23.5%

CC(=O)OC1CC(O)C23COC(O)C1(C)C2CC(O)C1(C)C3C(=O)C(O)C2(C)C(c3ccoc3)CC3OC321 (centres undefined)
inactive: [1] -9.9% | [2] 2.75% | [3] -11.3% | [4] 0.2% | [5] -2.2% | [6] -37.7%

COc1cc(OC)c(NC(=O)Nc2ccc([N+](=O)[O-])cc2OC)cc1Cl
inactive: [1] -21.6% | [2] -17.6% | [3] -7.15% | [4] -49.1% | [5] 1.25% | [6] -7.2%
